Inconclusive results are not listed. Activity calls are given as the source filed them. The calls were made as follows, unless noted: active = hit-call score of the fitted dose curve at least 0.9, where 1 is the maximum; inactive = score below 0.9.
Experiments:
DIO2 (gene 1734) = test: CCTE_GLTED_hDIO2: CCTE's human Deiodinase 2 (DIO2) Inhibition Assay, Great Lakes Toxicology and Ecology Division (GLTED) Lab (AID 2284050; active = hit-call score of the fitted dose curve at least 0.9, where 1 is the maximum)
Procedure, shortened: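 Cell-free human DIO2 enzyme was incubated with test chemical for 3 h; iodide liberated from substrate was then quantified by the Sandell-Kolthoff reaction (absorbance), run in triplicate. Loss of signal versus DMSO baseline indicated inhibition.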

DIO3 (gene 1735) = test: CCTE_GLTED_hDIO3: CCTE's human Deiodinase 3 (DIO3) Inhibition Assay, Great Lakes Toxicology and Ecology Division (GLTED) Lab (AID 2284055; active = hit-call score of the fitted dose curve at least 0.9, where 1 is the maximum;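 as to AC50: potency is for inhibition seen as loss of released iodide signal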)
Procedure, shortened: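 Cell-free assay with human DIO3 enzyme produced by adenovirus expression; enzyme incubated with test chemical for 3 hours. Liberated iodide then measured by Sandell-Kolthoff absorbance; loss of signal versus DMSO baseline indicates inhibition, run in triplicate.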

[1] = CCTE_Shafer_MEA_dev_burst_duration_mean: CCTE's Neural Network Formation Assay for Mean Burst Duration, Shafer Lab (AID 2284045)
Procedure, shortened: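 Read-out: average first-to-last-spike interval within single-electrode bursts, averaged over bursting electrodes per well, then summarised as area under the curve across days 5, 7, 9 and 12. Developing rat cortical networks were exposed from day 0.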

[2] = CCTE_Shafer_MEA_dev_interburst_interval_mean: CCTE's Neural Network Formation Assay for Mean Interburst Interval, Shafer Lab (AID 2284046);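 also: well-mean interburst interval of bursting electrodes as AUC over four recording days; curve fitted for decrease in interburst interval relative to DMSO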
Procedure, shortened: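 Network formation assay in primary rat cortical cultures, exposed from DIV 0 to 12. Mean interburst interval per well, integrated as AUC over four recordings.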

[3] = CCTE_Shafer_MEA_dev_inter_network_spike_interval_mean: CCTE's Neural Network Formation Assay for Mean Inter-network Spike Interval, Shafer Lab (AID 2284047)
Procedure, shortened: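 Compound was given at plating to primary rat cortical neurons and renewed with full medium changes on DIV 5 and 9. Extracellular activity was recorded on days 5, 7, 9, 12; AUC values were fitted for loss relative to DMSO control.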

[4] = CCTE_Shafer_MEA_dev_network_spike_number: CCTE's Neural Network Formation Assay for Number of Network Spikes, Shafer Lab (AID 2284048);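 also: synchronized bursts across electrodes counted on days 5 7 9 12 and integrated as AUC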
Procedure, shortened: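 Developing networks of primary rat cortical neurons are treated over 12 days starting at plating, with media and compound fully replaced on DIV 5 and 9. Network spike counts from four recording days are integrated as trapezoidal AUC.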

[5] = CCTE_Shafer_MEA_dev_network_spike_peak: CCTE's Neural Network Formation Assay for Mean Number of Electrodes in Network Spike, Shafer Lab (AID 2284049);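 as to AC50: fitted for loss of signal meaning fewer electrodes in network spikes than DMSO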
Procedure, shortened: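 Rat cortical primary culture, 1.5 x 10^5 cells/well, 48-well MEA (16 electrodes/well). Dosing day 0 through DIV 12, full media/compound exchange DIV 5, 9. AxIS adaptive spike detection; AUC over days 5/7/9/12; loss-of-signal vs DMSO.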

[6] = CCTE_Shafer_MEA_dev_spike_duration_mean: CCTE's Neural Network Formation Assay for Mean Spike Duration, Shafer Lab (AID 2284051);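 also: mean network spike duration pooled as area under curve over DIV 5 to 12 recordings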
Procedure, shortened: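 With DMSO as baseline, loss of mean network spike duration was scored from extracellular recordings of rat cortical neurons on MEA plates. Exposure spanned plating to DIV 12; the four recording days were collapsed into one AUC value.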

[7] = CCTE_Shafer_MEA_dev_network_spike_duration_std: CCTE's Neural Network Formation Assay for Standard Deviation of Network Spike Duration, Shafer Lab (AID 2284052);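 also: area under curve of spike duration SD across recording days 5 to 12; hits are decreases in network spike duration SD versus DMSO vehicle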
Procedure, shortened: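 Developing networks of rat cortical neurons were exposed over twelve days in vitro on 48-well MEA plates. Trapezoidal AUC of recordings (DIV 5–12) was analysed for signal loss relative to DMSO vehicle.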

[8] = CCTE_Shafer_MEA_dev_per_network_spike_spike_number_mean: CCTE's Neural Network Formation Assay for Mean Number of Spikes in a Network Spike, Shafer Lab (AID 2284053)
Procedure, shortened: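 First, rat cortical cells (1.5 x 10^5/well) were seeded onto MEA wells; second, dosing began at plating and was refreshed on DIV 5 and 9; finally, network-spike spike counts across DIV 5–12 were summarized as AUC.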

[9] = CCTE_Shafer_MEA_dev_per_network_spike_spike_percent: CCTE's Neural Network Formation Assay for Percent of Spikes in a Network Spike, Shafer Lab (AID 2284054)
Procedure, shortened: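 Rat primary cortical cultures, 1.5 x 10^5 cells/well on MEA. Continuous compound exposure d0–12, medium/compound renewed DIV 5, 9. Network-spike spike % (0.05 s peak window), AUC over 4 recordings, DMSO baseline.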

[10] = CCTE_Shafer_MEA_dev_LDH: CCTE's Lactate Dehydrogenase Assay for Cytotoxicity in the Neural Network Formation Assay, Shafer Lab (AID 2284068; active = hit-call score of the fitted dose curve at least 0.9, where 1 is the maximum;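 also: exposure for twelve days from plating with re-dosing on DIV 5 and 9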)
Procedure, shortened: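 Developing rat cortical networks on MEA plates are exposed to compound for 12 days from plating. LDH activity is measured spectrophotometrically, with DMSO as baseline.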

[11] = CCTE_Shafer_MEA_acute_AB: CCTE's Alamar Blue Assay for Cytotoxicity in the Neural Acute Assay, Shafer Lab (AID 2284069; active = hit-call score of the fitted dose curve at least 0.9, where 1 is the maximum;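 also: active compounds lower the viability signal compared with DMSO wells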)
Procedure, shortened: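 Cytotoxicity endpoint for acute MEA exposures of primary rat cortical neurons on day 13 or 15. Resazurin reduction is read fluorescently at 544/590 nm, with DMSO as the negative-control baseline.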

[12] = CCTE_Shafer_MEA_dev_AB: CCTE's Alamar Blue Assay for Cytotoxicity in the Neural Network Formation Assay, Shafer Lab (AID 2284083; active = hit-call score of the fitted dose curve at least 0.9, where 1 is the maximum;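 also: resazurin reduction fluorescence as viability of cultured neurons; twelve days of exposure from plating with re-dosing on DIV 5 and 9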)
Procedure, shortened: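 Cytotoxicity companion to the developmental MEA: primary rat cortical neurons, 12-day exposure starting day 0, compound refreshed DIV 5 and 9; resazurin fluorescence, fitted against DMSO vehicle.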

[13] = CCTE_Shafer_MEA_dev_mutual_information_norm: CCTE's Neural Network Formation Assay for Mutual Information Normalization, Shafer Lab (AID 2284091)
Procedure, shortened: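 Developing rat cortical networks on 16-electrode MEA wells are treated throughout formation (DIV 0–12). Shared electrode information is recorded four times, converted to area-under-curve, and fitted for decreases against DMSO vehicle.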

[14] = CCTE_Shafer_MEA_dev_correlation_coefficient_mean: CCTE's Neural Network Formation Assay for Mean Correlation Coefficient, Shafer Lab (AID 2284093);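 as to AC50: well mean pairwise spike train correlation integrated as AUC over recording days 5 to 12; potency fitted for loss of correlation relative to DMSO vehicle wells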
Procedure, shortened: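 Extracellular firing from rat cortical networks on 48-well MEAs, DMSO-referenced, negative fitting direction. Compound present from plating to DIV12; mean pairwise correlation per well integrated over DIV5–12 recordings by trapezoidal AUC.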

## Cc1oc(-c2ccccc2)nc1CCOc1ccc(C[C@H](Nc2ccccc2C(=O)c2ccccc2)C(=O)O)cc1
DIO2 (gene 1734)
  AC50: 46.1 µM (active)
DIO3 (gene 1735)
  AC50: 67.5 µM (active)

## OCCC(F)(F)C(F)(F)C(F)(F)C(F)(F)C(F)(F)C(F)(F)C(F)(F)C(F)(F)F
[1]
  outcome: inactive
[2]
  outcome: inactive
[3]
  outcome: inactive
[4]
  outcome: inactive
[5]
  AC50: 24.2 µM (active)
[6]
  outcome: inactive
[7]
  outcome: inactive
[8]
  outcome: inactive
[9]
  outcome: inactive
[10]
  AC50: 28.5 µM (active)
[11]
  outcome: inactive
[12]
  outcome: inactive
[13]
  outcome: inactive
[14]
  AC50: 23.4 µM (active)

## CCCCCCCCCCCCN1CCCC1=O
DIO2 (gene 1734)
  AC50: 138 µM (active)
DIO3 (gene 1735)
  AC50: 87.8 µM (active)

## CCCCCCCCCCCCCC[N+](C)(C)C
DIO2 (gene 1734)
  AC50: 24.7 µM (active)
DIO3 (gene 1735)
  AC50: 7.85 µM (active)

## OCCC(F)(F)C(F)(F)C(F)(F)C(F)(F)C(F)(F)C(F)(F)F
[1]
  outcome: inactive
[2]
  outcome: inactive
[3]
  outcome: inactive
[4]
  outcome: inactive
[5]
  outcome: inactive
[6]
  outcome: inactive
[7]
  outcome: inactive
[8]
  outcome: inactive
[9]
  outcome: inactive
[13]
  outcome: inactive
[14]
  outcome: inactive

## CCCCCCCCCCCCCCCS(=O)(=O)Oc1ccccc1
[11]
  outcome: inactive

## CC(C)(C)c1ccc(O)c(C(C)(C)C)c1
DIO2 (gene 1734)
  AC50: 159 µM (active)
DIO3 (gene 1735)
  AC50: 96.5 µM (active)

## C=C(C)C(=O)OCCC(F)(F)C(F)(F)C(F)(F)C(F)(F)C(F)(F)C(F)(F)F
[1]
  outcome: inactive
[2]
  outcome: inactive
[3]
  outcome: inactive
[4]
  outcome: inactive
[5]
  outcome: inactive
[6]
  outcome: inactive
[7]
  outcome: inactive
[8]
  outcome: inactive
[9]
  outcome: inactive
[10]
  outcome: inactive
[13]
  outcome: inactive
[14]
  outcome: inactive

## O=C(O)c1ccccc1C(c1ccc(O)cc1)c1ccc(O)cc1
[11]
  outcome: inactive

## CCC(=C(c1ccc(O)cc1)c1ccc(OCCN(C)C)cc1)c1ccccc1
DIO2 (gene 1734)
  AC50: 35.2 µM (active)
DIO3 (gene 1735)
  AC50: 58.4 µM (active)
[11]
  outcome: inactive

## CC(O)CO (stereo not given)
[1]
  outcome: inactive
[2]
  outcome: inactive
[3]
  outcome: inactive
[4]
  outcome: inactive
[5]
  outcome: inactive
[6]
  outcome: inactive
[7]
  outcome: inactive
[8]
  outcome: inactive
[9]
  outcome: inactive
[12]
  outcome: inactive
[13]
  outcome: inactive
[14]
  outcome: inactive

## CCCCCCCCCCCCc1ccccc1S(=O)(=O)O
DIO2 (gene 1734)
  AC50: 72.2 µM (active)
DIO3 (gene 1735)
  AC50: 40 µM (active)
[11]
  outcome: inactive

## OC1CCC(C2CCCCC2)CC1 (stereo not given)
[11]
  outcome: inactive

## CC(C)(C)c1cc(C(C)(C)C)c(O)c(C(C)(C)C)c1
[11]
  outcome: inactive

## CN(C)C=O
[11]
  outcome: inactive

## Oc1cc2ccccc2c2ccccc12
[11]
  AC50: 8 µM (active)

## c1ccc2c(c1)Cc1ccccc1-2
[1]
  outcome: inactive
[2]
  outcome: inactive
[3]
  outcome: inactive
[4]
  outcome: inactive
[5]
  outcome: inactive
[6]
  outcome: inactive
[7]
  outcome: inactive
[8]
  outcome: inactive
[9]
  outcome: inactive
[10]
  outcome: inactive
[12]
  outcome: inactive
[13]
  outcome: inactive
[14]
  outcome: inactive

## CN1CCN(c2ccccc2/C=C2\SCCN(c3ccc(Cl)c(Cl)c3)C2=O)CC1
DIO2 (gene 1734)
  AC50: 104 µM (active)
DIO3 (gene 1735)
  outcome: inactive
[11]
  outcome: inactive
